# PI5P4Ka inh: blocks human PI5P4K alpha kinase activity; P48426; PI5P4Kalpha enzyme, ADP-Glo luminescence, 60 min; stronger effect = lower value; max response, %; 330,000 tested, 1.2% active; AID 652105; active = max response of -50% or lower; inconclusive = between -30% and -50%; inactive = -30% or higher; note: value at the top dose of about 77 µM
#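 Controls without substrate or without enzyme flank wells where PI5P4Kalpha converts substrate using 5 microM ATP (final). Incubation lasts 60 minutes at room temperature; ADP formed is read by ADP-Glo luminescence.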
# APE1 inh: APE1 (human) endonuclease inhibition | P27695 | recombinant APE1, TAMRA/BHQ-2 abasic DNA cleavage fluorescence | Potency, µM (top dose mostly 65.8 µM), for the others: top-dose activity change, negative = inhibition, most hits filed as inhibitors | 350,000 tested, 0.35% active;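 note: potency is the fitted concentration of half-maximal effect; plate controls were vehicle for no effect and reference inhibitor for full effect; nearly all actives have a fitted effect of over 55% in size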
#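 Substrate: short duplex with […] THF abasic site, 5'-TAMRA and 3'-BHQ-2, 50 nM final. APE1 at 0.75 nM, preincubated 15 min RT with compound. Fluorescence increase from first to third read measured activity.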
# RECQ1 helicase: inhibitors of human RECQ1 DNA helicase; P46063; RECQ1 DNA unwinding, red fluorescence kinetic read; Potency, µM (highest dose often 57.3 µM), without a hit: at the top dose activity, negative = inhibition, hits mostly inhibitors; 240,000 tested, 0.54% active;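 note: potency is the fitted concentration of half-maximal effect; plate controls were vehicle for no effect and no enzyme for full effect; nearly all actives have a fitted effect of over 30% in size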
# Target sequence (P46063 whole entry, looked up): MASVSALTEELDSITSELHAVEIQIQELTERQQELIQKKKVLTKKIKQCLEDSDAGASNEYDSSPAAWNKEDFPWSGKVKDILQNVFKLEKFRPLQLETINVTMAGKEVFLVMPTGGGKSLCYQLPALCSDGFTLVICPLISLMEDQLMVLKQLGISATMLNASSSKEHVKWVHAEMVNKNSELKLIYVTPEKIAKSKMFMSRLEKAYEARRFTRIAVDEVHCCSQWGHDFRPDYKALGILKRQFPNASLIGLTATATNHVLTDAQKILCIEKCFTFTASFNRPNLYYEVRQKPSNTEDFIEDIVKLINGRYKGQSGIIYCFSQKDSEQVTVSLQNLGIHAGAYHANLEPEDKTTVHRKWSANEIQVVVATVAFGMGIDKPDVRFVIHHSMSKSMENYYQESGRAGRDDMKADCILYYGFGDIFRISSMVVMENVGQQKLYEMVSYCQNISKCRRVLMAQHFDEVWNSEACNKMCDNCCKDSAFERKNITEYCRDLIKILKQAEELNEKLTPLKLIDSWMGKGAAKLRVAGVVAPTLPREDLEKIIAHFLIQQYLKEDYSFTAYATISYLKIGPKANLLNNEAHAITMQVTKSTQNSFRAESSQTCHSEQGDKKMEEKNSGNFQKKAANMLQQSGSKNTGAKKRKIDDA
#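 50 nM RECQ1T1 preincubated 15 min with compound in Tris pH 8.0 buffer with MgCl2, DTT, Tween-20 and 2.5 ug/ml poly(dI-dC); started with 200 nM TAMRA/BHQ-2 forked duplex and 2 mM ATP. Unwinding read as fluorescence (525/598 nm), two reads 2 h apart.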
# KAT2A inh: blocks human GCN5L2 histone acetyltransferase; Q92830; GCN5L2 HAT assay, ThioGlo1 CoA-SH fluorescence; Potency, µM (highest dose often 58.9 µM), without a hit: at the highest dose activity change, negative = inhibition, actives largely listed as inhibitors; 390,000 tested, 0.21% active; AID 504327; note: potency is the fitted concentration of half-maximal effect
#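 Preincubate 20nM GCN5L2 with compound 15 min, RT → add 50uM ThioGlo1 + 75uM H3(1-25) + 70uM acetyl-CoA → read fluorescence 0 and 20 min. Primary qHTS; fluorescent artifacts likely.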
# FEN1 inhibitor: human FEN1 inhibition. P39748. Recombinant FEN1 flap cleavage, fluorescence, 15 min. Potency, µM (highest dose often 114 µM), inactives show at the highest dose activity change, negative = inhibition, most hits filed as inhibitors. 390,000 tested, 0.35% active; note: potency is the fitted concentration of half-maximal effect; nearly all actives have a fitted effect of over 65% in size
#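 Compounds are tested as a concentration series against 10 nM FEN1; after a 15 min room-temperature preincubation, 50 nM substrate starts cleavage, with plate reads at 0 and 15 min. Normalized responses are fitted by a Hill equation.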
# BLM inh: blocks DNA unwinding by human BLM helicase; P54132; recombinant BLM DNA unwinding, fluorescence dequenching; Potency, µM (doses to about 56.1 µM), for the others: top-dose activity change, negative = inhibition, usual class: inhibitors; 350,000 tested, 0.2% active; AID 2528;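 note: potency is the fitted concentration of half-maximal effect; plate controls were vehicle for no effect and no enzyme for full effect; nearly all actives have a fitted effect of over 35% in size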
# Active calls of the source: *; i = inactive; ? = inconclusive; nt = no result given; [ ] = another dose, or the depositor's remark. Sampled rows, rich in hits. Any-hit rate of the full collection: about 1.5%. Unless noted, calls come from the whole dose curve; as a rule, active = well fitted curve in the direction sought with a large enough effect; inconclusive = small, poorly fitted or top-dose-only effect, or another doubt; inactive = no such curve, though single readings can be large; an effect the other way counts as inactive or inconclusive. Unless noted, % is set by controls: 0 for no effect and ±100 for the full control effect.
SMILES,PI5P4Ka inh,APE1 inh,RECQ1 helicase,KAT2A inh,FEN1 inhibitor,BLM inh
CN(C)/C=C/C(=O)c1ccc2noc(-c3ccccc3)c2c1,-69.6*,-12.7%,nt,-10.5%,-10.2%,-4.7%
O=C1c2c([N+](=O)[O-])cc([N+](=O)[O-])cc2S(=O)N1Cc1ccccc1 (stereo not drawn),-60.4*,10.1%,-5.4%,28.2µM*,-16.3%,-12.5%
CCOc1ccccc1NC(=O)C(=O)/C=C(\O)c1cc(OC)ccc1OC,-9.5,2.5%,-5.1%,4.5%[0.501 µM],?,-3.5%
O=C(COc1ccccc1C(=O)Nc1ccccc1)Nc1ccccc1Cl,nt,nt,nt,nt,0.4%,nt
C=CCn1c(SC(F)F)nc2scc(-c3ccco3)c2c1=O,11.2,-15.1%,nt,-18.7%,-16.6%,-3.6%
O=C(NNc1ccc(F)cc1F)c1cccs1,nt,nt,nt,nt,-10.7%,nt
O=[N+]([O-])c1cc(Br)cc(C=Nc2ccc3c(c2)OCO3)c1O,-51.1*,-5.5%,?,-7.9%,?,14.1µM*
N#Cc1cccc(S(=O)(=O)N2CCN(S(=O)(=O)c3ccc4c(c3)OCCO4)CC2)c1,nt,nt,nt,nt,-10.8%,nt
C=C(C)C1CCC2(C(=O)O)CCC3(C)C(CCC4C5(C)C(C=O)C(O)C(C)(C)C5CCC43C)C12 (stereo not drawn),-54.3*,?,i,-26.5%,-5.1%,-10.2%
Cn1ncc([N+](=O)[O-])c1C(=O)Nc1ccccc1C(=O)O,-51.6*,2.7%,nt,-4.7%,-5.1%,0.5%
CN(C)S(=O)(=O)c1cccc(NC(=S)Nc2cccc3cnccc23)c1,?,-4.9%,i,-8.3%,?,12.6µM*
Cc1[nH]c(=O)nc(SCc2cccc(Cl)c2)c1C#N,-21.7,28.9%,nt,-8.5%,-22.5%,-7.1%
CN(C)c1cc2c(cc1NC(=O)c1ccc(F)cc1)n(C)c(=O)n2C,nt,nt,nt,-18.6%,-3.2%,-1.9%
C=CC(C)(C)c1[nH]c2ccccc2c1C1=C(O)C(=O)C(c2c[nH]c3c(CC=C(C)C)cccc23)=C(O)C1=O,nt,20µM*,10µM*,15.8µM*,nt,6.31µM*
O=C1C(=Cc2cn(-c3ccccc3)nc2-c2ccc(OCc3ccccc3)cc2)SC(=S)N1CCS(=O)(=O)O,-65.1*,nt,nt,nt,nt,nt
COc1ccc(CCN2C(=O)CC(NC34CC5CC(CC(C5)C3)C4)C2=O)cc1OC (stereo not drawn),1.9,0.5%,i,0.2%,33.1%,-0.7%
CC(C)(C)n1ncc2c(=O)n(Cc3cccc(-c4cccs4)c3)cnc21,nt,-5.6%,nt,nt,-47.0%,nt
Nc1ccc2c(c1)C(=O)N(c1cccc3ccccc13)C2=O,-5.8,7.6%,nt,-0.4%,-3.8%,-10.6%
COC(=O)c1sc(-c2ccccc2)cc1NC(=O)Nc1ccc(F)cc1,nt,nt,nt,-14.7%,89.1µM*,-8.7%
O=c1c2ccccc2sn1-c1ccc(Cl)cc1Cl,-105.4*,nt,nt,nt,nt,nt
CCOC(=O)c1c(N)sc(N)c1C(=O)OCC,-25.0,?,-2.0%,-16.8%,6.9%,0.6%
FC(F)(F)c1ccccc1-c1nc(N2CCOCC2)c2ccccc2n1,nt,25.1µM*,-1.3%,?,nt,-11.4%
N#Cc1c(-c2ccc(F)cc2)no[n+]1[O-],nt,1.7%,nt,nt,nt,nt
CN(CC(=O)Nc1cccc(F)c1)C(=O)c1ccc(N2C(=O)c3ccccc3C2=O)cc1,4.4,56.8%,nt,-1.4%,2.0%,nt
O=C(/C=C1\C(=O)Nc2ccccc21)/C=C1\C(=O)Nc2ccccc21,-83.0*,-3.9%,-3.7%,-18.0%,-6.5%,-5.2%
SMILES,PI5P4Ka inh,APE1 inh,RECQ1 helicase,KAT2A inh,FEN1 inhibitor,BLM inh
CCOc1ccc(NC(=S)Nc2ccc3nsnc3c2)cc1,-11.6,5.8%,1.4%,-18.9%,-30.8%,3.98µM*
CCOC(=O)N1CCN(C(=O)C2CCN(C(=O)c3ccccc3C)CC2)CC1,-78.6*,nt,nt,nt,?,nt
CCc1cccc(C)c1NC(=O)CN1CCCN(Cc2ccccc2Cl)S1(=O)=O,nt,nt,nt,-4.4%,-12.5%,-3.4%
Cc1cc(C)nc(SCC(=O)NN=C2CCCC2)n1,-50.2*,4.0%,-11.5%,-7.7%,?,-3.4%
O=c1/c(=C/c2ccco2)sc2nc3cc(Br)cnc3n12,nt,14.2%,nt,nt,nt,nt
Cc1cccc(N2CCN(CC(O)COc3ccc(Cl)cc3)CC2)c1 (stereo not drawn),-2.6,-2.4%,i,-5.0%,6.1%,-1.9%
O=c1c2c(O)cc(O)cc2oc2c(O)ccc(O[C@H]3O[C@@H](CO)[C@H](O)[C@@H](O)[C@@H]3O)c12,-56.2*,1.4%,nt,-5.0%,-13.7%,nt
COC(=O)c1ccccc1S(=O)(=O)N1CCc2nc(-c3ccccc3)c3c(c2C1)CO[C@@H](C)C3,nt,-5.5%[12.4 µM],i[11.5 µM],nt,nt,3.9%[12.4 µM]
O=C(O)c1cc2ccccc2c(Cc2c(O)c(C(=O)O)cc3ccccc23)c1O,nt,nt,nt,nt,31.6µM*,nt
Brc1cccc(/C=N/Nc2nn[nH]n2)c1,-8.3,1.9%,i,-8.3%,-6.4%,3.0%
CCC(C)NC(=O)NC(=O)CSc1nnc(-c2ccccc2F)n1C1CC1 (stereo not drawn),5.2,-9.9%,nt,-4.7%,-3.5%,-0.8%
CCCCCCCCCCCCC/C=C/[C@@H](O)[C@H](CO)NC(=O)CCCCC,nt,?,i,-9.3%,nt,-13.3%
Cc1ccc(CCNc2nc3c(S(=O)(=O)c4ccccc4)nnn3c3ccsc23)cc1,nt,nt,nt,4.4%,89.1µM*,-8.6%
O=S(=O)(Nc1cc(Sc2cccc3cccnc23)c(O)c2ccccc12)c1ccc(F)cc1,-18.8,8.9%,-15.5%,-12.6%,?,-5.6%
Cc1ccc(CNc2ccc(N3CCNCC3=O)cc2)cc1,nt,-3.7%,nt,nt,nt,nt
CN(C(=S)NC(=O)c1ccc(Cl)cc1)C1CCCCC1,-97.9*,-14.1%,nt,-29.7%,4.6%,-16.4%
COc1cc(/C=C2/C(=O)NN(c3ccccc3)C2=O)cc(Br)c1O,-55.1*,9.5%,nt,-3.2%,-22.3%,-3.8%
N#Cc1c(-c2ccco2)cc(-c2ccc(F)cc2)nc1N,-63.9*,-9.5%,1.4%,-11.6%,-6.8%,-17.1%

# Screens from PubChem.
